Active and inactive are the calls of the source. Calls come from the whole dose curve; as a rule, active = well fitted curve in the direction sought with a large enough effect; inconclusive = small, poorly fitted or top-dose-only effect, or effect the other way, or another doubt; inactive = no such curve, though single readings can be large or run the other way.

A short description of the assay: Inducers of the Endoplasmic Reticulum Stress Response (ERSR) in human glioma: Validation (AID 504836). Note: 0% is about no effect. To be noted: human glioma cells, ER stress response reporter; series mostly up to 38.3 µM; activation: at the top concentration. Put shortly:
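Stably transfected U87-MG human glioma cells carrying a GRP78-based luminescent sensor were seeded at 1000 cells/well, pin-dosed with compounds and incubated 16 h. Luciferase reagent was then added, and end-point luminescence was read after 10 min at room temperature.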
For `Cn1ccc2cc3c(cc21)CCN3C(=O)Nc1cccnc1`, the “activation” value was -3.19% (inactive). As for `NC(=O)c1cn(Cc2c(F)cccc2F)nn1`, the figure is -1.98% (inactive); as for `N=c1nc(N2CCCCC2)cc(N)n1O`, -3.66% (inactive). Take `COc1ccc(Cl)cc1C(=O)NCCc1ccc(S(=O)(=O)NC(=O)NC2CCCCC2)cc1`: the “activation” value is -2.98% (inactive). As for `CN(C)CCCN1c2ccccc2CCc2ccc(Cl)cc21`, the figure is -1.42% (inactive); as for `CNCCCC1c2ccccc2C=Cc2ccccc21`, -0.254% (inactive); as for `O=C1NC(=O)C(c2ccccc2)(c2ccccc2)N1`, 2.61% (inactive). As for `CC(CN(C)C)CN1c2ccccc2CCc2ccccc21` (stereo not drawn), the figure is -1.49% (inactive). As for `CCN(CC)CCNC(=O)c1cc(Cl)c(N)cc1OC`, the figure is -1.16% (inactive); as for `CCOC(=O)N1CCC(=C2c3ccc(Cl)cc3CCc3cccnc32)CC1`, -0.678% (inactive). Turning to `Clc1ccc(C(c2ccccc2Cl)C(Cl)Cl)cc1` (stereo not drawn), the “activation” value is 0.737% (inactive).

`CC/C(=C(\c1ccccc1)c1ccc(OCCN(C)C)cc1)c1ccccc1`: the “activation” value was -1.38% (inactive).

With `NC(=O)OCC(COC(N)=O)c1ccccc1`, the “activation” value is -3.55% (inactive).

For the compound `CN[C@H]1CC[C@@H](c2ccc(Cl)c(Cl)c2)c2ccccc21`, the “activation” value is -4.06% (inactive). For `CC1=NS(=O)(=O)c2cc(Cl)ccc2N1`, the “activation” value is -1.96% (inactive). For `Cn1cnc([N+](=O)[O-])c1Sc1ncnc2nc[nH]c12` the value was -1.08% (inactive); for `CC(C)NCC(O)c1ccc(O)c(O)c1` (stereo not drawn), -4.35% (inactive).

On to `CN1CCN(C2=Nc3cc(Cl)ccc3Nc3ccccc32)CC1`, for which the “activation” value is -0.248% (inactive).

For the origin of these results see PubChem BioAssay (NCATS).
